Experimental findings from PubChem BioAssay are described below.

For assay [1], the system named is Wnt5a (protein binding on small-molecule microarray). The assay can be described thus: small molecules binding Wnt5a protein – biophysical, small-molecule microarray, 635/667 nm fluorescence, primary screen (AID 1142).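 Also: fluorescence read at 667 nm with signal to noise per printed feature.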 The note with it: 635 nm fluorescence, higher = more signal.
The nature of assay [2]: ATP-based viability of Huh7 replicon cells – cell-based, CellTiter-Glo luminescence, basal, 48 h, cytotoxicity control for HCV replication inhibitor project, primary screen (AID 1143).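 Also: Huh7 hepatoma cells carrying a hepatitis C replication reporter with no stimulus; test concentration not given here.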 The conditions noted are these: higher = more signal, called active from +8 up or from −8 down. (Replicon systems follow genome replication, usually without infectious particles.)
Assay [3] can be described thus: Pseudomonas biofilm growth suppression – PAO1 strain, BacTiter-Glo luminescence, LB-PBS, primary screen (AID 1144). The conditions noted are these: P. aeruginosa PAO1 biofilm, 12 h, higher = more signal.
The nature of assay [4]: basal CRE-LacZ reporter activity in PC12 – cell-based, unstimulated, primary screen (AID 1145). The conditions noted are these: no forskolin, luminescence, 4.5 h, higher = more signal, called active from +8 up or from −8 down.
Assay [5] can be described thus: forskolin-driven CRE-LacZ activity in PC12 – cell-based, CRE-LacZ reporter, forskolin-stimulated, primary screen (AID 1146).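 Also: PC12 cells with 6xCRE LacZ reporter stimulated by forskolin 10 µM; beta-galactosidase reporter signal reflecting CREB driven transcription.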 The note with it: luminescence, 4.5 h, higher = more signal, called active from +8 up or from −8 down.
Assay [6] addresses Streptavidin (Streptomyces avidinii) (UniProt P22629). The assay can be described thus: compounds binding control protein streptavidin – biophysical, small-molecule microarray, 635/667 nm fluorescence, artefact control for SMM compound annotation, primary screen (AID 1147).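 Also: signal reflects streptavidin binding to arrayed compounds as a control protein.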 The note with it: higher = more signal.
The nature of assay [7]: probe aInhba binding on compound microarray – biochemical, small-molecule microarray, 635/667 nm fluorescence, primary screen (AID 1148).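 Also: score merges 667nm spot fluorescence with signal-to-noise for antibody binding to printed compounds.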 The note with it: higher = more signal.
For assay [8], the target named is Torsin-1A (Homo sapiens) (UniProt O14656). Put plainly: TOR1A wild-type binding on microarray – cell lysate, small-molecule microarray, lysate, 635/667 nm, primary screen (AID 1149). The note with it: COS7 hTOR1A-WT lysate, 635 nm fluorescence, higher = more signal.
For assay [9] the target is unchanged. Put plainly: torsin A mutant lysate binding on microarrays – cell lysate, small-molecule microarray, COS7 lysate, 635/667 nm fluorescence, primary screen (AID 1150).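 Also: score pools 667 nm emission and signal to noise measuring lysate protein binding.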 The note with it: COS7 hTOR1A mutant lysate, 635 nm fluorescence, higher = more signal.
The test system of assay [10] is Sonic hedgehog protein (Shh). Put plainly: Sonic hedgehog microarray binding compounds – biochemical, small-molecule microarray, 635/667 nm fluorescence, primary screen (AID 1151).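 Also: Shh protein binding to compounds spotted on small-molecule microarray slides; score combines spot fluorescence intensity with signal-to-noise across triplicate slides.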 The note with it: 635 nm fluorescence, higher = more signal.

Molecules are shown by their SMILES. Activity calls are given as the source filed them. Unless noted, no rule for the calls is given here.

Streptavidin (Streptomyces avidinii), sequence (P22629 whole entry, looked up): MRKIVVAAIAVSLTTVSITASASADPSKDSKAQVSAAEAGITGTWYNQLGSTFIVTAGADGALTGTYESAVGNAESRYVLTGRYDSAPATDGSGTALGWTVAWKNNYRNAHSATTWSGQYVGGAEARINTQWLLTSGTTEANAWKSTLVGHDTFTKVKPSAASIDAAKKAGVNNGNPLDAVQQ
Torsin-1A (Homo sapiens), sequence (O14656 whole entry, looked up): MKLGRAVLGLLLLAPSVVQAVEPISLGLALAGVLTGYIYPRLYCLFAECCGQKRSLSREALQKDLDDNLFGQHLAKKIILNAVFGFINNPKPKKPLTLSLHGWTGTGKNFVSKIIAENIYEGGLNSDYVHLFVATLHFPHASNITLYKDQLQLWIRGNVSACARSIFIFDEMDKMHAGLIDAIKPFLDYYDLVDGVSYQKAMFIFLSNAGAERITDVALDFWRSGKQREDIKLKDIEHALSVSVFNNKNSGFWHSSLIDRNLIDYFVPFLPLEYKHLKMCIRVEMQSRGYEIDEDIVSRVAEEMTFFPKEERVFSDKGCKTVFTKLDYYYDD

As for `COc1ccc(C(=O)O[C@H]2CC[C@]3(C)C4=C(CCC3C2(C)C)[C@]2(C)CC[C@H]([C@H](C)CCCC(C)C)[C@@]2(C)CC4)cc1` (stereo not given in full), the composite z-score in assay [1] is 0.314; in assay [6], 0.25; in assay [7], -0.103; in assay [8], 0.344; in [9], 0.609; in assay [10] it was 1. Also, the z-score was -1.02 (inactive) in [2], -1.6 (inactive) in [3], 0.131 (inactive) in [4] and -0.634 (inactive) in assay [5].

For `COC(=O)[C@@]1(Cc2ccc(F)cc2)[C@H]2c3cc(C(=O)N4CCCC4)n(Cc4ccc(C)o4)c3C[C@H]2CN1C(=O)c1ccccc1`, the composite z-score in assay [1] is 0.709; in [6], 1.39; in assay [7], 0.0108; in [8], 0.19; in [9] it was 0.322; in [10], -0.704. Besides, the z-score is -2.77 (inactive) in assay [2], 0.82 (inactive) in [3], -0.182 (inactive) in [4] and -1.19 (inactive) in assay [5].

In the case of `CCCCN1CC=CC23O[C@@H]4/C=C\CCC(C)OC(=O)C4[C@H]2C(=O)N(CCCCCO)[C@@H]3C1=O` (stereo not given in full), the composite z-score in assay [1] was -0.612; in [6], -1.24; in [7], -0.246; in [8], -1.6; in assay [9], -1.78; in assay [10] it was -0.0223. Moreover, the z-score in assay [2] is 0.0396 (inactive); in [3], -0.398 (inactive); in assay [4], 0.191 (inactive); in assay [5], -0.0864 (inactive).

Consider `CN1C(=O)C2C=CC(C(O)C3CCCCC3)N(Nc3ccc([N+](=O)[O-])cc3[N+](=O)[O-])C2C1=O` (stereo not given), for which the composite z-score in [1] was 0.326; in assay [6], 1.2; in assay [7] it was -0.024; in assay [8] it was 1.27; in [9] it was 1.04; in assay [10], -0.0056. In addition, the z-score in [2] was 0.729 (inactive); in assay [3], 1.17 (inactive); in assay [4], 0.626 (inactive); in assay [5], 1.37 (inactive).

As for `C=C(COC)/C(=C/C[C@H](OC(=O)c1ccncc1)c1ccc(OCCO)cc1)c1cnc2ccccc2c1`, the composite z-score in [1] was 0.638; in assay [6] it was 1.73; in assay [7], -0.0087; in assay [8] it was 1.27; in [9] it was 0.953; in assay [10] it was 2.11. Besides, the z-score in assay [2] is -0.593 (inactive); in assay [3] it was 0.308 (inactive); in [4], 6.73 (inactive); in [5] it was -0.073 (inactive).

On to `CN1C(=O)C2C=CC(C(O)c3ccccc3)N(Nc3ccccc3)C2C1=O` (stereo not given), for which the composite z-score is -0.244 in [1]; -0.0782 in [6]; -0.0195 in [7]; -1.5 in [8]; 0.254 in assay [9]; -1.58 in assay [10]. The z-score is 0.658 (inactive) in [2], -0.231 (inactive) in assay [3], 0.626 (inactive) in assay [4] and -0.206 (inactive) in [5].

`[N-]=[N+]=NCc1ccccc1C[C@]1(C(=O)O)N=C(c2ccc(OCCCO)cc2)O[C@H]1c1ccccc1N=[N+]=[N-]`: the composite z-score in assay [1] is 0.92; in assay [6], 0.954; in assay [7], 0.199; in [8] it was 2.01; in [9] it was 1.39; in assay [10], 0.237. Moreover, the z-score in assay [2] was -2.37 (inactive); in assay [3], -2.08 (inactive); in [4], 0.218 (inactive); in assay [5], 0.987 (inactive).

Turning to `CCCCN1CC=CC23O[C@@H]4C=CCOC(=O)[C@@H]4[C@H]2C(=O)N(CCCCCO)[C@@H]3C1=O` (stereo not given in full), the composite z-score in assay [1] is -0.103; in assay [6], -1.32; in [7], -0.0531; in [8], -0.915; in [9] it was 1.23; in assay [10] it was 1.07. Further, the z-score is 0.445 (inactive) in assay [2], -1.08 (inactive) in assay [3], -0.761 (inactive) in assay [4] and -0.645 (inactive) in assay [5].

On to `C=CCOC(=O)[C@H]1[C@@H]2C(=O)O[C@@H](c3ccccc3)[C@@H](c3ccccc3)N2[C@@H](c2ccc(OCCOC(=O)[C@H]3C[C@H]4C(=O)N5CCC[C@H]5C(=O)N4[C@H]3c3ccc(O)cc3)cc2)[C@]12C(=O)Nc1ccccc12`, for which the composite z-score in assay [1] is 0.753; in assay [6], 0.116; in assay [7], -0.217; in [8], 0.874; in [9], 1.1; in [10], 1.8. In addition, the z-score was -0.568 (inactive) in assay [2], -0.696 (inactive) in assay [3], 0.415 (inactive) in [4] and -0.702 (inactive) in [5].

Consider `COc1ccc(C(O)C2C=CC3C(=O)N(c4ccccc4)C(=O)C3N2Nc2ccc(C(C)C)cc2)cc1OCc1ccccc1` (stereo not given), for which the composite z-score in [1] came to 0.409; in [6] it was 1.89; in assay [7], 0.341; in assay [8] it was 0.385; in assay [9], 0.554; in [10], 0.55. Further, the z-score was -0.0843 (inactive) in [2], -2.09 (inactive) in assay [3], 1.4 (inactive) in [4] and -0.465 (inactive) in assay [5].

As for `CC(C)C(CO)N1C(=O)[C@@H]2[C@H]3C(=O)OCC=C[C@H]3OC23C=CCN(C(C)C)C(=O)[C@@H]13` (stereo not given in full), the composite z-score is -0.3 in assay [1]; -0.629 in assay [6]; -0.0963 in assay [7]; -0.543 in assay [8]; -0.374 in assay [9]; 0.841 in assay [10]. The z-score in assay [2] is -0.602 (inactive); in [3], -0.1 (inactive); in [4], -0.757 (inactive); in assay [5], -0.681 (inactive).
